Source: PubChem BioAssay (NCI)
This is part of a sample that, as a whole, favours compounds with a hit. Of some 83,000 tested, about 20% had one in any assay.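 Single-dose data. Exposure time 48 hours. Values below 10 considered active.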 Activity calls are given as the source filed them.

These compounds were tested on MDA-MB-435 melanoma (assay: NCI-60 one-dose screen, 48 h (100 = growth as untreated, 0 = no growth, -100 = all killed)). Conditions: 10 µM unless noted.

SMILES | growth
O=C(Cn1c(-c2ccccc2)nc2ccccc21)N=Nc1c(O)[nH]c2ccc(Cl)cc12 | 2.53% (active)
Cn1cc(-c2cc(N)n3nc(-c4c[nH]c5ccc(Cl)cc45)cc3n2)c2cccnc21 | -84.2% (active)
COc1ccc(NC(=O)N/N=C/c2c[nH]c3ccccc23)cc1 | -26.1% (active)
C[C@H]1[C@@H](CC(=O)N[C@@H](Cc2coc3ccccc23)B(O)O)O[C@@H]2OC3(C)CC[C@H]4[C@H](C)CC[C@@H]1[C@@]24O3 | -75.8% (active)
CCCCCCCCc1cccc(CC(=O)Nc2ccc(C)cc2C(=O)O)c1 | 54.9% [25 µM] (inactive)
CC(C)(C)C(=O)c1c2c(c3ccc4c5ccccc5ccc4n13)C(=O)c1ccccc1C2=O | 103% (inactive)
CN(C)CCCc1ccc(Nc2cnn(C)c(=O)c2Cl)cc1 | 97.8% (inactive)
N#Cc1cc(-c2ccnc(Nc3ccc(N4CCN(C5COC5)CC4)cc3)n2)ccc1N1CCCC1 | 66.9% (inactive)
O=C(c1ccc(Cl)cc1)C1[C@H](c2ccccc2Cl)[C@@H](c2ccccc2)NC12C(=O)Nc1ccc(Br)cc12 (some centres undefined) | -93.4% (active)
C=CCSc1nnc(-c2ccc(-c3nc4ccccc4[nH]3)cc2)o1 | 79% (inactive)
CCCN(CCC)S(=O)(=O)c1ccc(C(=O)O)cc1.CCCN(CCC)S(=O)(=O)c1ccc(C(=O)O)cc1.[Cl][Pt+2][Cl].[NH2-].[NH2-] | -54.6% (active)
O=C(Cc1c(-c2cccc([N+](=O)[O-])c2)n(-c2ncnc3c2c(-c2ccccc2)c(-c2ccccc2)n3Cc2ccccc2)[nH]c1=O)c1ccc(Cl)c(Cl)c1 | 19.9% (inactive)
Cn1cc(-c2cc(N)n3nc(-c4c[nH]c5ccccc45)cc3n2)c2ccccc21 | -80.6% (active)
Clc1ccc(-c2nc3ccc(-c4nnc(SCc5ccccc5)o4)cc3[nH]2)cc1 | 62.6% (inactive)
N#CC1=C(c2ccco2)Nc2c(c(-c3ccccc3)nn2-c2ccccc2)C12C(=O)Nc1ccc(Cl)cc12 (centres undefined) | 53.7% (inactive)
Cc1ccc(/C=C/C(=O)c2ccc(S(=O)(=O)NCCNc3nc(N(C)C)nc(N4CCOCC4)n3)cc2)cc1 | 74.8% (inactive)
Cc1nc2sccn2c1-c1nnc(SCc2ccccc2)o1 | 97.4% (inactive)
Cc1nc2sccn2c1-c1nnc(SCC(C)C)o1 | 102% (inactive)
CN(CCSSCCN1CCOCC1)C(=O)Oc1cc2c(c3ccccc13)[C@H](CCl)CN2C(=O)c1cc2cc(OCCCN3CCC3)ccc2[nH]1 | -36.5% (active)
O=C1/C(=C/c2cnc(-c3ccccc3)s2)SC(=S)N1Cc1ccc2c(c1)OCO2 | 94.5% (inactive)
O=C(Cn1c(-c2ccccc2)nc2ccccc21)N=Nc1c(O)[nH]c2ccc(Br)cc12 | -32.3% (active)
COc1ccc(N=Nc2c(N)nn3c(N)c(C#N)c(-c4ccc(C)cc4)nc23)cc1 | 56.6% (inactive)
O=C1Nc2cc(-c3ccc(NS(=O)(=O)c4ccc(C(F)(F)F)cc4)cc3)ccc2/C1=C/c1ccc[nH]1 | 9.69% (active)
COC(=O)c1c(C(=O)OC)c2c3ccccc3c3ccccc3n2c1C(=O)C(F)(F)F | 102% (inactive)
COc1cccc(-c2ccc(/C=N/NC(=O)c3[nH]c4ccc(Br)cc4c3-c3ccccc3)s2)c1 | -51.3% (active)
COc1ccc(NC(=O)CSc2nnc(-c3ccc(-c4nc5ccccc5[nH]4)cc3)o2)cc1 | 20.9% (inactive)

The compounds below were run on SW-620 colon in the same assay as above. Conditions: 10 µM unless noted.

SMILES | growth
COc1ccc2[nH]c(=O)cc(-n3ncc(C(=O)/C=C/c4cc(OC)c(OC)c(OC)c4)c3C)c2c1 | -51.9% (active)
COc1ccccc1NC(=O)c1ccc(NC(=O)CCl)s1 | -18.5% (active)
Cc1ccc(C(C)C)cc1Oc1cccc(-c2c(-c3ccc(C(F)(F)F)cc3)ncn2C2CCNCC2)n1 | -85.5% (active)
O=C(c1ccc(O)cc1)C1[C@H](c2ccc(Cl)cc2)[C@@H](c2ccccc2)NC12C(=O)Nc1ccccc12 (some centres undefined) | -12.7% (active)
COc1c(B(O)O)cccc1-c1nc2ccc3cn[nH]c3c2c2c1CCCC2 | 53.6% (inactive)
COc1ccc(S(=O)(=O)Nc2ccc(-c3ccc4c(c3)NC(=O)/C4=C\c3ccc[nH]3)cc2)cc1OC | 16.1% (inactive)
Cc1ccc2c(c1)nc(-c1ccccc1)n2CC(=O)N=Nc1c(O)[nH]c2ccc(Cl)cc12 | 0.844% (active)
Cc1nn(-c2ccccc2)c2nc(C)n(CC(=O)N/N=C/c3ccccc3O)c(=O)c12 | 18.9% (inactive)
Cc1cc(C)c2[nH]c(=O)c(C(c3nnnn3Cc3ccc4c(c3)OCO4)N3CCN(C)CC3)cc2c1 (centres undefined) | 110% (inactive)
FC(F)(F)CN1CCN(CCn2c(C(F)(F)F)cc3c(Cl)ncnc32)CC1 | 11.3% (inactive)
O=C1NC(=NC23CC4CC(CC(C4)C2)C3)N/C1=C\c1ccc2ncccc2c1 | 1.21% (active)
COc1cc2cc(C(=O)N3C[C@@H](CCl)c4c3cc(OC(=O)N(CCC(=O)N3CCN(C)CC3)C3CCCCC3)c3ccccc43)[nH]c2c(OC)c1OC | -55% (active)
O=C(Cn1c(-c2ccccc2)nc2ccccc21)N=Nc1c(O)[nH]c2ccc(Cl)cc12 | 23% (inactive)
Cn1cc(-c2cc(N)n3nc(-c4c[nH]c5ccc(Cl)cc45)cc3n2)c2cccnc21 | -72.8% (active)
COc1ccc(NC(=O)N/N=C/c2c[nH]c3ccccc23)cc1 | 25% (inactive)
C[C@H]1[C@@H](CC(=O)N[C@@H](Cc2coc3ccccc23)B(O)O)O[C@@H]2OC3(C)CC[C@H]4[C@H](C)CC[C@@H]1[C@@]24O3 | 3.32% (active)
CCCCCCCCc1cccc(CC(=O)Nc2ccc(C)cc2C(=O)O)c1 | 51.2% [25 µM] (inactive)
CC(C)(C)C(=O)c1c2c(c3ccc4c5ccccc5ccc4n13)C(=O)c1ccccc1C2=O | 102% (inactive)
CN(C)CCCc1ccc(Nc2cnn(C)c(=O)c2Cl)cc1 | 109% (inactive)

SMILES | growth
N#Cc1cc(-c2ccnc(Nc3ccc(N4CCN(C5COC5)CC4)cc3)n2)ccc1N1CCCC1 | 72.7% (inactive)
O=C(c1ccc(Cl)cc1)C1[C@H](c2ccccc2Cl)[C@@H](c2ccccc2)NC12C(=O)Nc1ccc(Br)cc12 (some centres undefined) | -84.1% (active)
C=CCSc1nnc(-c2ccc(-c3nc4ccccc4[nH]3)cc2)o1 | 101% (inactive)
CCCN(CCC)S(=O)(=O)c1ccc(C(=O)O)cc1.CCCN(CCC)S(=O)(=O)c1ccc(C(=O)O)cc1.[Cl][Pt+2][Cl].[NH2-].[NH2-] | 20.6% (inactive)
O=C(Cc1c(-c2cccc([N+](=O)[O-])c2)n(-c2ncnc3c2c(-c2ccccc2)c(-c2ccccc2)n3Cc2ccccc2)[nH]c1=O)c1ccc(Cl)c(Cl)c1 | 56.1% (inactive)
Cn1cc(-c2cc(N)n3nc(-c4c[nH]c5ccccc45)cc3n2)c2ccccc21 | -87.1% (active)
Clc1ccc(-c2nc3ccc(-c4nnc(SCc5ccccc5)o4)cc3[nH]2)cc1 | 12.9% (inactive)
N#CC1=C(c2ccco2)Nc2c(c(-c3ccccc3)nn2-c2ccccc2)C12C(=O)Nc1ccc(Cl)cc12 (centres undefined) | 15.9% (inactive)
Cc1ccc(/C=C/C(=O)c2ccc(S(=O)(=O)NCCNc3nc(N(C)C)nc(N4CCOCC4)n3)cc2)cc1 | 29.1% (inactive)
Cc1nc2sccn2c1-c1nnc(SCc2ccccc2)o1 | 105% (inactive)
Cc1nc2sccn2c1-c1nnc(SCC(C)C)o1 | 97.6% (inactive)
CN(CCSSCCN1CCOCC1)C(=O)Oc1cc2c(c3ccccc13)[C@H](CCl)CN2C(=O)c1cc2cc(OCCCN3CCC3)ccc2[nH]1 | -8.71% (active)
O=C1/C(=C/c2cnc(-c3ccccc3)s2)SC(=S)N1Cc1ccc2c(c1)OCO2 | 102% (inactive)
O=C(Cn1c(-c2ccccc2)nc2ccccc21)N=Nc1c(O)[nH]c2ccc(Br)cc12 | 11.9% (inactive)
COc1ccc(N=Nc2c(N)nn3c(N)c(C#N)c(-c4ccc(C)cc4)nc23)cc1 | 67.2% (inactive)
O=C1Nc2cc(-c3ccc(NS(=O)(=O)c4ccc(C(F)(F)F)cc4)cc3)ccc2/C1=C/c1ccc[nH]1 | 33.3% (inactive)
COC(=O)c1c(C(=O)OC)c2c3ccccc3c3ccccc3n2c1C(=O)C(F)(F)F | 97.1% (inactive)
COc1cccc(-c2ccc(/C=N/NC(=O)c3[nH]c4ccc(Br)cc4c3-c3ccccc3)s2)c1 | 20.4% (inactive)
COc1ccc(NC(=O)CSc2nnc(-c3ccc(-c4nc5ccccc5[nH]4)cc3)o2)cc1 | 11.4% (inactive)
